# In the library only some 18% were active in any assay of this set; here they are far more common.
# TDP1 cell CPT: qHTS for Inhibitors of human tyrosyl-DNA phosphodiesterase 1 (TDP1): qHTS in cells in presence of CPT. chicken DT40 Tdp1-/-;hTDP1 cells + 20 nM CPT, ATP luminescence, 48 h. Potency, µM (doses to about 46.2 µM), inactives show at the highest dose activity change, negative = growth inhibition, most hits filed as inhibitors. hit rate 12% among 420,000; also: nearly all actives have a fitted effect of over 55% in size
#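 Chicken DT40 Tdp1-/- cells stably complemented with human TDP1 were seeded at 400 cells/well in medium containing 20 nM camptothecin, exposed to pin-transferred compounds, and grown at 37 °C for at least 48 hr. Viability was read as ATP luminescence.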
# DT40 TDP1 no CPT: qHTS for Inhibitors of human tyrosyl-DNA phosphodiesterase 1 (TDP1): qHTS in cells in absence of CPT; DT40 Tdp1-/- hTDP1 cells, no CPT, ATP luminescence, 48 h; Potency, µM (highest dose often 46.2 µM), inactives show top-dose activity change, negative = growth inhibition, usual class: inhibitors; hit rate 15% among 420,000; AID 686978, 2013; also: nearly all actives have a fitted effect of over 55% in size
#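 Camptothecin absent (DMSO only). Human TDP1-complemented DT40 knockout cells, 400 cells/well, 37 °C for minimum 48 hr; ATP measured via CellTiter-Glo, 30 min dark incubation, luminescence.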
# VDR inh: Inhibitors of the vitamin D receptor (VDR): qHTS | hit rate 0.93% among 400,000 | VDR-SRC2-3 peptide fluorescence polarization, 2 h | Vitamin D3 receptor (Homo sapiens), P11473 | Potency, µM, inactives show max response, negative = inhibition, actives largely listed as inhibitors
#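 Reagent solutions, kept cold and dark, are dispensed first; compounds are then pinned in at 23 nl, plates briefly spun, and incubated 2 h at ambient temperature. Inhibition of VDR–SRC2-3 peptide binding is read by fluorescence polarization.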
# PLK1 PBD inh: qHTS for Inhibitors of PLK1-PDB (polo-like kinase 1 - polo-box domain): Primary Screen; AID 720504, 2013; Plk1 PBD binding of FITC phosphopeptide, fluorescence polarization; hit rate 2.8% among 360,000; Serine/threonine-protein kinase PLK1 (Homo sapiens), P53350; Potency, µM, for the others: max response, negative = inhibition, hits mostly inhibitors; also: series mostly up to about 57 µM; nearly all actives have a fitted effect of over 65% in size
# Target sequence (P53350 whole entry, looked up, the tested form may be a part): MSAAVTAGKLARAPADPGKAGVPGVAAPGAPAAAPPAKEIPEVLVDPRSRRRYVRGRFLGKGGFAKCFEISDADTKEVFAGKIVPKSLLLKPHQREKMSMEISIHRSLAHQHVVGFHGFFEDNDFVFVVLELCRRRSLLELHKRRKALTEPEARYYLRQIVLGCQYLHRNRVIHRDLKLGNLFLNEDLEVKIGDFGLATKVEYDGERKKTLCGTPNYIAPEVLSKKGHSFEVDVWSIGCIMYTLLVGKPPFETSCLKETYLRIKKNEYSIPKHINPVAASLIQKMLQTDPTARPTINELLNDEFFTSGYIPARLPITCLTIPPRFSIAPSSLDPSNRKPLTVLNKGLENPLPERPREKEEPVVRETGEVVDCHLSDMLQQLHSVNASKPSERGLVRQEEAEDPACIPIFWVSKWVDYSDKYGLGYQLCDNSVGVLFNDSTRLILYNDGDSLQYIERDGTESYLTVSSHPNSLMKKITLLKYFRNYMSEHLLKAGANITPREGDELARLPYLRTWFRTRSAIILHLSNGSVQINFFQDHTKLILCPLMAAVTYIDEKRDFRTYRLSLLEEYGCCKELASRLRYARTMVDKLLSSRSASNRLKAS
# TDP1 inh: qHTS Assay for Inhibitors of Tyrosyl-DNA Phosphodiesterase (TDP1) | Potency, µM (highest dose often 130 µM), for the others: at the highest dose activity change, negative = inhibition, usual class: inhibitors | recombinant TDP1, AlphaScreen DNA substrate cleavage | hit rate 0.28% among 350,000; also: nearly all actives have a fitted effect of over 40% in size
#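 Here, a 5' biotin and 3' phosphotyrosine-FITC DNA oligonucleotide reports Tdp1 activity: intact substrate bridges AlphaScreen beads, while cleavage leaves a 3' phosphate and drops signal. All incubations at room temperature.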
# GCN5L2 inh: qHTS Assay for Inhibitors of GCN5L2; Histone acetyltransferase KAT2A (Homo sapiens), Q92830; GCN5L2 HAT assay, ThioGlo1 CoA-SH fluorescence; Potency, µM (titrated, usually from 58.9 µM), inactives show top-dose activity change, negative = inhibition, usual class: inhibitors; hit rate 0.21% among 390,000
#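 GCN5L2 (20nM final) in 50mM HEPES, 0.1mM EDTA pH 7.5, 0.01% Tween-20 was preincubated 15 min at room temperature with compound, then given ThioGlo1 (50uM), H3(1-25) peptide (75uM) and acetyl-CoA (70uM); CoA-thiol fluorescence (Ex340/Em540) was read at 0 and 20 min.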
# Numbers without * were called inactive; ? = inconclusive; · = no result given; ! = not active in a repeat; [ ] = another dose, or the depositor's remark. Calls follow the shape of the dose curve; as a rule, active = well fitted curve in the direction sought with a large enough effect; inconclusive = small, poorly fitted or top-dose-only effect, or another doubt; inactive = no such curve, though single readings can be large; an effect the other way counts as inactive or inconclusive. % is scaled to controls: 0 for no effect and ±100 for the full control effect; potency is read from the fitted curve at half-maximal effect.
SMILES,TDP1 cell CPT,DT40 TDP1 no CPT,VDR inh,PLK1 PBD inh,TDP1 inh,GCN5L2 inh
C/C(=N\N1CCCCCC1)c1c(O)n(-c2ccc(Cl)cc2)c(=O)[nH]c1=O,?,21µM*,4%,-4%,-3%,0%
COc1ccc(CCNc2oc(-c3ccc(OC)c(OC)c3)nc2P(=O)(OC)OC)cc1OC,-30%,?,-18%,-5%,-6%,31%
Cn1c(O)c(/C=C2/C=CC=N2)c(=O)[nH]c1=O,16µM*,16µM*,13%,-15%,-2%,-1%
O=C(c1ccc(N2CC3CC(C2)c2cccc(=O)n2C3)c([N+](=O)[O-])c1)N1CCCCC1 (stereo not given),4%,-1%,-18%,0%,3%,-2%
Cc1ccccc1-c1nn2c(=O)cc(CN3CCN(C(=O)COc4ccccc4Cl)CC3)nc2s1,18µM*,8.2µM*,2%,·,3%,-3%
CCOP(=O)(OCC)c1nc(-c2ccccc2)oc1NCc1ccccc1,?,?,7%,5%,-6%,-7%
CCC1=Nc2cc(C(=O)N3CCC4(CC3)OCCO4)ccc2Sc2ccc(C)cc21,?,?,8%,1%,8%,1%
CN(C)S(=O)(=O)c1cc(NC(=O)COC(=O)Cc2ccccc2)ccc1Cl,?,18µM*,?,30µM*,1%,1%
Cc1cc(OCC(=O)N2CCN(CCc3ccncc3)CC2)ccc1Cl,?,?,8%,·,6%,-4%
Cc1ccc(C(C)C)c(OCC(=O)N2CCN(CCc3ccncc3)CC2)c1,?,?,12%,·,5%,-4%
CCOC(=O)c1oc2ccc(S(=O)(=O)n3nc(-c4ccc(Cl)cc4)cc3N)cc2c1C,23µM*,12µM*,-8%,4%,5%,-11%
COC(=O)c1c(OCc2cccnc2)cc(=O)n2c1CCN(Cc1cc3c(cc1Cl)OCO3)CC2,?,18µM*,·,·,·,·
CCC(=O)c1c(O)n(C2CCCCCC2)c(=O)[nH]c1=O,6.5µM*,16µM*,16%,-11%,2%,3%
Cc1ccccc1-n1c(-c2ccco2)nc2ccccc2c1=O,12µM*,9.2µM*,-9%,-10%,2%,-1%
O=C(Cn1cnc2sc3c(c2c1=O)CCCC3)NCCCC(=O)N1CCC2(CC1)OCCO2,-18%,-15%,3%,-11%,3%,-4%
COc1ccc(C2=CC(c3ccc4c(c3)OCO4)c3c(c4ccccc4oc3=O)O2)cc1OC (stereo not given),15µM*,21µM*,-10%,-3%,·,·
C[C@@H](C(=O)OC1C[C@H]2CC[C@@H](C1)N2C)c1ccc(Br)cc1 (stereo not given in full),30µM*,27µM*,9%,·,4%,-7%[0.501 µM]
O=C1NC(=O)N(c2ccc3c(c2)OCO3)C(=O)/C1=C/c1cccs1,?,?,79µM*,2.1µM*,-3%,-2%
CCCCC(=O)Cl,·,·,·,·,8%,·
COc1ccc(N/N=C/c2c(O)n(-c3ccc(C)c(C)c3)c(=O)[nH]c2=O)cc1,?,29µM*,?,?,13%,-6%
COC(=O)C1=C(c2cc3ccccc3o2)C[C@@H]2CC[C@H]1N2C(=O)NCCNC(C)=O,-21%,·,22%,2%,·,·
C#CC(C)(CC)NC(=O)Cn1nnc(-c2ccc(OCc3ccccc3C)cc2)n1 (stereo not given),?,?,-12%,·,3%,-15%
CCCC/C=C/[C@@H](NP(=O)(c1ccccc1)c1ccccc1)c1ccccc1OC,·,·,·,·,4%,·
CCCN1C[C@H](C)N([C@H](c2ccc(C(=O)N(CC)CC)cc2)c2cccc(OC)c2)C[C@H]1C,-25%,2%,?,·,1%,0%
COc1ccc(-n2c(Cc3ccccc3)nc3ccccc3c2=O)cc1,-46%,?,-4%,-4%,1%,-1%
SMILES,TDP1 cell CPT,DT40 TDP1 no CPT,VDR inh,PLK1 PBD inh,TDP1 inh,GCN5L2 inh
COC(=O)C1=C(c2cc3ccccc3s2)C[C@@H]2CC[C@H]1N2C(=O)N1CCCCC1,2.9µM*,6.5µM*,-29%,-12%,·,·
COc1ccccc1N1CCN(C(=O)CCC(=O)Nc2nnc(CC(C)C)s2)CC1,?,-18%,1%,2%,5%,-3%
O=C1NC(=O)C2(Cc3ccccc3N3CCCC32)C(=O)N1c1ccccc1 (stereo not given),0%,-11%,-11%,-14%,8%,-3%
NS(=O)(=O)OC(CCc1ccccc1)C(Cl)(Cl)Cl (stereo not given),?,-30%,16%,-11%,·,-7%
COC(=O)C1=CO[C@@H](OC2OC(CO)C(O)C(O)C2O)[C@@H]2C(CO)=CC[C@H]12 (stereo not given in full),-21%,1%,-1%,-4%,-5%,-2%
CS(=O)(=O)c1ccc(C2=C(CNC(=O)c3ccc([N+](=O)[O-])cc3)[C@H]3CC[C@@H](C2)N3Cc2ccccc2)cc1,-18%,-26%,·,-10%,·,·
CCc1ccc(CN2CCN(C(=O)Cc3ccccc3)CC2)cc1,?,?,-8%,4%,0%,2%
COc1ccc(-c2nc3ccccc3c(=O)n2-c2ccc(OC)cc2)cc1,?,?,-9%,-7%,4%,-4%
O=C(O)/C=C/C(=O)O,0%,1%,-17%,-1%,3%,2%
c1nc[n]([Sn]([CH]2CCCCC2)([CH]2CCCCC2)[CH]2CCCCC2)n1,·,·,50µM*,·,4%,1%
CN[C@@H](C)[C@H](O)c1ccccc1,18%,-11%,·,·,18%[56.1 µM],·
Cc1ccc(C)c(N2CCN(c3nc4ccc(Cl)cc4n4cnnc34)CC2)c1,18µM*,16µM*,3%,·,-3%,-5%
Cc1ccc([C@@H]2CC(=O)[C@@H]3CN(S(=O)(=O)c4ccccc4C)[C@H](c4ccc(Cl)cc4)C[C@@H]3N2S(=O)(=O)c2ccc(C)cc2)cc1,?,26µM*,·,-11%,·,·
COc1ccc(-[n+]2c(-c3ccccc3)cc(-c3ccc(C)cc3)cc2-c2ccccc2)cc1,2.6µM*,1.2µM*,6%,-7%,·,3%

# Bioassay records as filed in PubChem.
